Screening results: PubChem, Johns Hopkins Ion Channel Center
ANO1 activ: TMEM16A chloride channel activators or potentiators, primary screen, cell-based, HTS; hit rate 0.3% among 340,000; B-score at 10 µM; AID 623877, 2012; Anoctamin-1 (Mus musculus), Q8BHY3; HEK293 TMEM16A/YFP-H148Q/I152L, iodide quench fluorescence; hits give low values;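 active = fluorescence-ratio B-score plate-corrected deviation score at least 3 library SD below zero, with starting fluorescence score within 5 deviations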;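 also: channel opened by trigger with iodide after compound preincubation; score built on the fluorescence ratio of max minus min over baseline; more negative score means more quench and so TMEM16A activation or potentiation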
CHT allo act: CHT positive allosteric modulators, primary screen, cell-based, membrane potential dye, choline EC20. CHT-expressing cells; hits give high values; LV-AA mutant CHT in HEK293 cells. B-score at 10 µM. hit rate 0.49% among 310,000. AID 488977, 2010;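 active = initial fluorescence not abnormally high and integrated response B-score, plate-corrected, over 3 SD above library mean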
ANO1 block: TMEM16A chloride channel inhibitors, primary screen, cell-based, HTS; HEK293 TMEM16A/YFP iodide influx fluorescence, ionomycin; hit rate 1.2% among 310,000; Anoctamin-1 (Mus musculus), Q8BHY3; normalized B-score (activity score, 25-100; higher = stronger inhibition) at 10 µM;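 active = ratio plate-corrected score three or more library SD toward inhibition, starting fluorescence score within five deviations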;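 also: score derived from kinetic fluorescence span divided by baseline fluorescence per well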
CHT block: inhibitors of human choline transporter CHT. CHT-expressing cells, membrane potential dye, choline response; hits give low values. B-score at 10 µM. hit rate 0.86% among 310,000. AID 488975, 2010;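 active = B-score over 3 SD under the library average, and starting fluorescence ratio not unusually high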;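 also: choline stimulus applied at its EC90 after an EC20 pre-addition; B-score computed on integrated fluorescence ratio after choline addition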
CHT activ conf: CHT activators, confirmation, cell-based, membrane potential dye, duplicate; AID 504833, 2011; activation, % at 10 µM; hit rate 91% among 2,500; shares compounds with CHT allo act; CHT-expressing cells, membrane potential dye fluorescence (FDSS); % of choline EC20–EC90 response window; HEK293 expressing CHT LV-AA mutant; choline added at its EC20;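 active = primary screen active, with duplicate mean activation above negative control mean plus 3 SD, cut at about 11% in these data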
HEK293 MP dye: membrane potential response in parental HEK293 cells, counter-screen for CHT activator project, cell-based, membrane potential dye | membrane potential dye fluorescence (FDSS); measured after EC20 choline addition | shares compounds with CHT allo act | ratio readout change at 10 µM, hits read low | hit rate 62% among 2,500 | AID 623908, 2012;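 active = duplicate-averaged ratio beyond 3 SD from buffer wells, up or down, though filed actives are nearly all decreases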
Hits are given with their value. Sampled rows, rich in hits. Any-hit rate of the full collection: about 2.3%.

Screening O=C(Nc1ccccc1)OC1CCC2CC1CCC2OC(=O)Nc1ccccc1 (stereo unspecified) returned ANO1 activ inactive, CHT allo act inactive, ANO1 block inactive, CHT block inactive, CHT activ conf 32.4 and HEK293 MP dye inactive.
Screening CCN1CCS/C1=C/C=C/C1=[N+](CC)CCS1 returned ANO1 activ inactive, CHT allo act 6.9, ANO1 block inactive, CHT block inactive, CHT activ conf 45.5 and HEK293 MP dye -31.1.
Screening O=C1C(=O)N(CCN2CCOCC2)C(c2cccnc2)/C1=C(/O)c1ccccc1 (stereo unspecified) returned CHT allo act inactive, ANO1 block inactive and CHT block inactive.
For CN1C(=O)CS/C1=N\NC(=O)COc1cccc2cccnc12 the results were ANO1 activ inactive, CHT allo act 6.6, ANO1 block inactive, CHT block inactive, CHT activ conf 48 and HEK293 MP dye -56.
CCc1noc(C)c1C(=O)N(CCC(C)C)c1c(N)n(Cc2ccccc2)c(=O)[nH]c1=O was read as ANO1 activ inactive, CHT allo act inactive, ANO1 block inactive and CHT block inactive.
CCCCN(C(=O)C(C)(C)Oc1ccc(Cl)cc1)c1c(N)n(CCC)c(=O)[nH]c1=O was read as ANO1 activ inactive.
For CCOC(=O)C[C@H]1c2ccccc2S(=O)(=O)N1Cc1cccc(C(F)(F)F)c1 the results were ANO1 activ inactive, CHT allo act inactive, ANO1 block inactive, CHT block inactive, CHT activ conf 17 and HEK293 MP dye inactive.
Cc1ccc(C(=O)NCc2ccc(F)cc2)cc1NC1=NC2CS(=O)(=O)CC2S1 (stereo unspecified) was read as ANO1 activ inactive, CHT allo act inactive, ANO1 block inactive and CHT block inactive.
`Fc1ccc(N2CCN(c3nc(-c4ccco4)cc(C(F)(F)F)n3)CC2)cc1` gave ANO1 activ inactive, CHT allo act inactive, ANO1 block inactive and CHT block inactive.
For CN(CCO)S(=O)(=O)c1ccc2c(c1)C(=NNC(N)=O)c1cc(S(=O)(=O)N(C)CCO)ccc1-2 the results were ANO1 activ inactive, CHT allo act 8.2, ANO1 block inactive, CHT block inactive, CHT activ conf 42 and HEK293 MP dye -43.
CC1CCN(C(=O)CSc2ccc(-c3ccc(F)cc3)nn2)CC1 was read as ANO1 activ inactive, CHT allo act inactive, ANO1 block inactive and CHT block inactive.
Screening Cc1ccc(C#CC[N+]2(CC#Cc3ccc(C)cc3)CCCCC2)cc1 returned ANO1 activ inactive, CHT allo act 8.71, ANO1 block inactive, CHT block inactive, CHT activ conf 18.4 and HEK293 MP dye inactive.
For NC(N)=Nc1nc(-c2ccccc2)c2ccccc2n1 the results were ANO1 activ inactive, CHT allo act 8.1, ANO1 block inactive, CHT block inactive, CHT activ conf 24 and HEK293 MP dye -52.
`COc1ccc(N2CCN(c3cc(C)nc4ccc(OC)cc34)CC2)cc1` gave ANO1 activ inactive, CHT allo act inactive, ANO1 block inactive and CHT block inactive.
Screening CCOC(=O)Cn1c(=O)c(C#N)cn(C(C)C)c1=O returned ANO1 activ inactive, CHT allo act inactive, ANO1 block inactive and CHT block inactive.
`COc1cccc(C2c3c(C)nn(-c4ccc([N+](=O)[O-])cc4)c3N=C3C(=O)Nc4ccccc4N32)c1` (stereo unspecified) gave ANO1 activ inactive, CHT allo act inactive, ANO1 block inactive and CHT block inactive.
CC(C)(CN1CCN(Cc2ccccc2)CC1)NS(=O)(=O)c1ccc(Cl)cc1 was read as ANO1 activ inactive, CHT allo act 8.97, ANO1 block inactive, CHT block inactive, CHT activ conf 21.2 and HEK293 MP dye inactive.
`CCCCCn1c(CN2CCN(C)CC2)nc2c1c(=O)n(C)c(=O)n2C` gave ANO1 activ inactive, CHT allo act inactive, ANO1 block inactive, CHT block inactive, CHT activ conf 46 and HEK293 MP dye -36.
For Cc1ccc(NC2CCCCC2NS(=O)(=O)c2ccc(Cl)cc2)cc1 (stereo unspecified) the results were ANO1 activ inactive, CHT allo act inactive, ANO1 block inactive and CHT block inactive.
`O=C(c1cccc(C(F)(F)F)c1)C1CCCN(Cc2cccn2-c2ncccn2)C1` (stereo unspecified) gave ANO1 activ inactive, CHT allo act 9.2, ANO1 block inactive, CHT block inactive, CHT activ conf 25 and HEK293 MP dye inactive.
Screening CCNC(=S)NN(c1ccccc1)c1ccccc1 returned ANO1 activ inactive, CHT allo act inactive, ANO1 block inactive and CHT block inactive.
For CC1(C)CC(=O)/C(=C(/O)CCCN2C(=O)c3ccccc3C2=O)C(=NC(C)(C)C)C1 the results were ANO1 activ inactive, CHT allo act inactive, ANO1 block inactive and CHT block inactive.
Screening C#Cc1ccc(CN2CCCC(C(=O)Nc3ccccc3Oc3cccnc3)C2)cc1 (stereo unspecified) returned ANO1 activ inactive, CHT allo act inactive, ANO1 block inactive, CHT block inactive, CHT activ conf 17 and HEK293 MP dye inactive.
For CC1CCC2(CC1)NC(=O)N(CC(=O)Nc1sc3c(c1C(N)=O)CCC3)C2=O (stereo unspecified) the results were ANO1 activ inactive, CHT allo act inactive, ANO1 block inactive and CHT block inactive.
O=C(Nc1nc(-c2cccs2)cs1)c1ccc(Cl)cc1 was read as ANO1 activ inactive, CHT allo act inactive, ANO1 block inactive and CHT block inactive.
Screening Cc1cc2nc3ccc(N(C)C)cc3nc2cc1N returned ANO1 activ inactive, CHT allo act inactive, ANO1 block inactive, CHT block inactive, CHT activ conf 30 and HEK293 MP dye -24.
CC(C)CCC(CCNCc1ccccn1)c1ccc(Cl)cc1 (stereo unspecified) was read as ANO1 activ inactive, CHT allo act inactive, ANO1 block inactive, CHT block inactive, CHT activ conf 33 and HEK293 MP dye inactive.
Screening COc1ccc(-c2cc(C(=O)Nc3sc4c(c3C#N)CCCC4)c3ccccc3n2)cc1 returned ANO1 activ inactive, CHT allo act inactive, ANO1 block inactive and CHT block inactive.
